From the supplement of paper PMC10849652
About 7,900 targets were measured; listed, in parts, are those with a hit and a random draw of the rest. About 0.6% of all pairs of compound and target were hits. Values without a mark were called inactive.

Experiments:
Experiment in all cases: log2 fold change, soluble protein after heating vs DMSO (PISA); higher = thermal stabilisation; K562 cells, 10 uM, 30 min; active = over 0.2 and 3.5 SD of the protein, either way, in both replicates (recomputed)
IRAK-1-4 Inhibitor I = compound: C1COCCN1CCN2C3=CC=CC=C3N=C2NC(=O)C4=CC(=CC=C4)[N+](=O)[O-] [IRAK-1-4 Inhibitor I]
Method in brief: (§1)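 Aliquots of K562 cells (2×10^6 cells/mL) treated with 10 μM compound for 30 min were heated for 3 min over 48°C-58°C. After pooling and extraction in PBS with 0.5% NP-40 at 4°C, soluble protein from a 21,000xg, 90 min spin was quantified by TMTpro 16plex LC-MS/MS with channel sums equalised. Thermal stability is expressed against control samples, from duplicates, as a log2 fold change.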

ibrutinib = compound: C=CC(=O)N1CCC[C@@H](n2nc(-c3ccc(Oc4ccccc4)cc3)c3c(N)ncnc32)C1 [ibrutinib]
Method in brief: as §1

[1] = compound: CC(=O)c1cnc2ccc(-c3cc(Cl)c(O)c(Cl)c3)nc2c1N[C@H]1CC[C@H](CN(C)C)CC1
Method in brief: as §1

[2] = compound: CC(C)(O)CC(=O)NCCn1ccc2ncnc(Nc3ccc(Oc4cccc(C(F)(F)F)c4)c(Cl)c3)c21
Method in brief: as §1

[3] = compound: CC(C)C1=C2N=C(C=C(N2N=C1)NCC3=CC=CC=C3)NCCCCCCN
Method in brief: as §1

pinometostat = compound: CC(C)N(C[C@H]1O[C@@H](n2cnc3c(N)ncnc32)[C@H](O)[C@@H]1O)[C@H]1C[C@@H](CCc2nc3cc(C(C)(C)C)ccc3[nH]2)C1 [pinometostat]
Method in brief: as §1

[4] = compound: CC1=C(C(CC(=O)N1)C2=CC=C(C=C2)C(F)(F)F)C(=O)NC3=C(C=C4C(=C3)C=NN4)F
Method in brief: as §1

[5] = compound: CC1=C(C2=C(C=C1)C(=O)C3=CC=CC=C3N2CCCN)C
Method in brief: as §1

ralimetinib = compound: CC(C)(C)Cn1c(N)nc2ccc(-c3[nH]c(C(C)(C)C)nc3-c3ccc(F)cc3)nc21 [ralimetinib]
Method in brief: as §1

[6] = compound: CC(C)C[C@@H](C=O)NC(=O)[C@H](CC(C)C)NC(=O)[C@H](CC(C)C)NC(=O)OCc1ccccc1
Method in brief: as §1

Sequence of UniProt P25774 (P25774 whole entry, looked up): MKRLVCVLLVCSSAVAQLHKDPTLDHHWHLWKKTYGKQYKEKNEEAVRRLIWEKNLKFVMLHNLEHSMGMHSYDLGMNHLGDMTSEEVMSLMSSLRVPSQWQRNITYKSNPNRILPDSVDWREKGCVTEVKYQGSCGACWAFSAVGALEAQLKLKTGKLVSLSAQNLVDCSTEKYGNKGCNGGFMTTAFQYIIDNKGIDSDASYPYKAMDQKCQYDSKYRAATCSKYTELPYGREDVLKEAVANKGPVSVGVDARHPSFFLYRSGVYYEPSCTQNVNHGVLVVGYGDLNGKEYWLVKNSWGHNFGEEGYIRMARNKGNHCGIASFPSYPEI
Sequence of UniProt Q9NYP7 (Q9NYP7 whole entry, looked up): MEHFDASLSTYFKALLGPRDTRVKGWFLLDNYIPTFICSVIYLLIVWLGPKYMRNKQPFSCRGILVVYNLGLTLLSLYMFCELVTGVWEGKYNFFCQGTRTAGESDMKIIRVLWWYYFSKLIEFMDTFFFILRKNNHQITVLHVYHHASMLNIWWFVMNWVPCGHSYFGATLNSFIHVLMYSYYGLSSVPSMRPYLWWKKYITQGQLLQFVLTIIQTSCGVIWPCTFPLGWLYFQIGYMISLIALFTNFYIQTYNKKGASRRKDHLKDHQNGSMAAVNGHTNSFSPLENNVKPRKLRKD
Sequence of UniProt P18146 (P18146 whole entry, looked up): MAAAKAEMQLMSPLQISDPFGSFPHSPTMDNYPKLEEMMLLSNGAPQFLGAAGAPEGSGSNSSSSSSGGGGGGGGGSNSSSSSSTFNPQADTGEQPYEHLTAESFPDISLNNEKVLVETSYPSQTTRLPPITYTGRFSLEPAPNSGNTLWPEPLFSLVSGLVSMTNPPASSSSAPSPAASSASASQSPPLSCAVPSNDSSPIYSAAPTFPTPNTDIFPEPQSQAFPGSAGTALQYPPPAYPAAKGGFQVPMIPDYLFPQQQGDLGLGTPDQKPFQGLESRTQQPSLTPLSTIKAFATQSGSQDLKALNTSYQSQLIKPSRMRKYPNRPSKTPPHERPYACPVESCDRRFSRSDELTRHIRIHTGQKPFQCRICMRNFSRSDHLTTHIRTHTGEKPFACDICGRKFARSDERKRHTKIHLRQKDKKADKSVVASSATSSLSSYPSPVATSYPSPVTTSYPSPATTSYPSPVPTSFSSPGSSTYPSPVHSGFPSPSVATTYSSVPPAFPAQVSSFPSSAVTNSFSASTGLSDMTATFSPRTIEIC
Sequence of UniProt Q6P1L5 (Q6P1L5 whole entry, looked up): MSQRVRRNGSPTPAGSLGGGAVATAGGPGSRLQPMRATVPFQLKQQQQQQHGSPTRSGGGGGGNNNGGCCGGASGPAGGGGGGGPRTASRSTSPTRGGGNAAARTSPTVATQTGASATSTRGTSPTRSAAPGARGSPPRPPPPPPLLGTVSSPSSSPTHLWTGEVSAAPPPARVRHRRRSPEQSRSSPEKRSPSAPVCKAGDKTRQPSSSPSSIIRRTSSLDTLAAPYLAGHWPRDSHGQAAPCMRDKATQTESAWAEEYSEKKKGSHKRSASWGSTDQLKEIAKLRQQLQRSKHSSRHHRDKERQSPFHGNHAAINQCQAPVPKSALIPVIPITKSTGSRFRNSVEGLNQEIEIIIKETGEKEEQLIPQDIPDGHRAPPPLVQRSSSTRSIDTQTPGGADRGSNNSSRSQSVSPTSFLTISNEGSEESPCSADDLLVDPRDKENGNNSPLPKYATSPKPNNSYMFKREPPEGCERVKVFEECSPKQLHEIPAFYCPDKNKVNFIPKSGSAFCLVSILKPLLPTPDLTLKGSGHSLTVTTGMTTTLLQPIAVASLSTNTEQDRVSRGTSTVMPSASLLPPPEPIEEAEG
Sequence of UniProt P11182 (P11182 whole entry, looked up): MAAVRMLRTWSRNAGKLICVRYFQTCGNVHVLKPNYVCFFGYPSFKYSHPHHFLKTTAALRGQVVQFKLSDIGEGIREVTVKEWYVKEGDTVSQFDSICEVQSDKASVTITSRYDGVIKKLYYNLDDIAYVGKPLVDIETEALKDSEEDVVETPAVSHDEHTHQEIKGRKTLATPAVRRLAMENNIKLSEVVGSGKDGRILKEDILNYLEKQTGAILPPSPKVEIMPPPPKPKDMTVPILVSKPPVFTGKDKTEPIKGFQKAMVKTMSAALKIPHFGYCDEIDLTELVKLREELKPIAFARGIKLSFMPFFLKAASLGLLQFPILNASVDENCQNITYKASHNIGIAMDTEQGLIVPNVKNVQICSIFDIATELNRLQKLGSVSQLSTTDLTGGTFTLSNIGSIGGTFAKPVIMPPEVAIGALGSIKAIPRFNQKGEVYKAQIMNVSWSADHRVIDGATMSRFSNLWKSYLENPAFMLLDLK
Sequence of UniProt Q8TEH3 (Q8TEH3 whole entry, looked up): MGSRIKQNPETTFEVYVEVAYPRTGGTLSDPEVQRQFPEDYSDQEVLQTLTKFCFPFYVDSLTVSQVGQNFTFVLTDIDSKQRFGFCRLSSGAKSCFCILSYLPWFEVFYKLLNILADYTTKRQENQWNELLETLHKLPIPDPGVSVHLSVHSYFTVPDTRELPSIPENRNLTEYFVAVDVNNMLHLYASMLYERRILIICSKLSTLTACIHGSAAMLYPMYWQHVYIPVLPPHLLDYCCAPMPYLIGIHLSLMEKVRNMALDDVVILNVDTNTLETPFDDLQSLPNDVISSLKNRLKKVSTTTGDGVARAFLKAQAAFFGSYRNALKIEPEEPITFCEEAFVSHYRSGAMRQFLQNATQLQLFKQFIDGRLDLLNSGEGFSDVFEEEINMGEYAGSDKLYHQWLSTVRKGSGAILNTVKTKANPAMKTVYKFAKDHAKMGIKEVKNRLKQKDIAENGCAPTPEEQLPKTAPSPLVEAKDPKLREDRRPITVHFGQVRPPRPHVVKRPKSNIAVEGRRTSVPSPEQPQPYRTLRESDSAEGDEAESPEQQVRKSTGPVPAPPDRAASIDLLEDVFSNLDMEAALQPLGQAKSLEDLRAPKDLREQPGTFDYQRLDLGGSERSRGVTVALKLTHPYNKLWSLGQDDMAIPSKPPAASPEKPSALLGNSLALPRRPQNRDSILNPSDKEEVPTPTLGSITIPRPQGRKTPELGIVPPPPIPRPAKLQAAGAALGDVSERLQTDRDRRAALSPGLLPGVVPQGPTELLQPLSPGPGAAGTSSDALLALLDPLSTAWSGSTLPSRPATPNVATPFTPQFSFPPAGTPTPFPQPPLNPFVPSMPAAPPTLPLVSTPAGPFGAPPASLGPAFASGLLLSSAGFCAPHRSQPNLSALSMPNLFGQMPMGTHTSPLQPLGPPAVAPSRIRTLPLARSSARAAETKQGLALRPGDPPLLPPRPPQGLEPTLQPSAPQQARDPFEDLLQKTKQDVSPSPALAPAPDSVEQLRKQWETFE
Sequence of UniProt Q2TBE0 (Q2TBE0 whole entry, looked up): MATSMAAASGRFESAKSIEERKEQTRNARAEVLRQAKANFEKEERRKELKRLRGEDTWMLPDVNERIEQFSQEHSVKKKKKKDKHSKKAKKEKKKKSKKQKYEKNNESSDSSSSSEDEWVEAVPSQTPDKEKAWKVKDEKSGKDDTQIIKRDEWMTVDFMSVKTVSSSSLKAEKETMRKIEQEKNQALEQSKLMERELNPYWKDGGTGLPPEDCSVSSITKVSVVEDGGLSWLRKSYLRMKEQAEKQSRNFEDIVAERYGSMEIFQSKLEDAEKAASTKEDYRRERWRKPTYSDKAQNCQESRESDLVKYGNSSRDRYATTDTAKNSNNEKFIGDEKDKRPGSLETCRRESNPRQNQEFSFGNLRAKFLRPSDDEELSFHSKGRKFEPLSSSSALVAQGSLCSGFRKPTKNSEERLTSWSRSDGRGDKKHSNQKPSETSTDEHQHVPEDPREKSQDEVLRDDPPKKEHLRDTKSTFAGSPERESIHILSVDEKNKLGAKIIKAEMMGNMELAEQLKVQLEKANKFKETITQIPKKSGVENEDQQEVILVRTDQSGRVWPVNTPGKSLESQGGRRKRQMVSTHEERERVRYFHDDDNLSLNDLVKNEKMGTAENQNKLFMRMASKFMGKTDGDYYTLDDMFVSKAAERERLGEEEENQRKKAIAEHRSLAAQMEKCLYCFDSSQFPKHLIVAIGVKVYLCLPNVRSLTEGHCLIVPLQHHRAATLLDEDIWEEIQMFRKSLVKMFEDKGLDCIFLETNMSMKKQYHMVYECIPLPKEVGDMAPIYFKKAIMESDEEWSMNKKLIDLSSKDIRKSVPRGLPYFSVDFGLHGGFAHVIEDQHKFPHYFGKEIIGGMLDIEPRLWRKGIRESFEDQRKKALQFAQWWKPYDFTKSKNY
Sequence of UniProt Q9BQI3 (Q9BQI3 whole entry, looked up): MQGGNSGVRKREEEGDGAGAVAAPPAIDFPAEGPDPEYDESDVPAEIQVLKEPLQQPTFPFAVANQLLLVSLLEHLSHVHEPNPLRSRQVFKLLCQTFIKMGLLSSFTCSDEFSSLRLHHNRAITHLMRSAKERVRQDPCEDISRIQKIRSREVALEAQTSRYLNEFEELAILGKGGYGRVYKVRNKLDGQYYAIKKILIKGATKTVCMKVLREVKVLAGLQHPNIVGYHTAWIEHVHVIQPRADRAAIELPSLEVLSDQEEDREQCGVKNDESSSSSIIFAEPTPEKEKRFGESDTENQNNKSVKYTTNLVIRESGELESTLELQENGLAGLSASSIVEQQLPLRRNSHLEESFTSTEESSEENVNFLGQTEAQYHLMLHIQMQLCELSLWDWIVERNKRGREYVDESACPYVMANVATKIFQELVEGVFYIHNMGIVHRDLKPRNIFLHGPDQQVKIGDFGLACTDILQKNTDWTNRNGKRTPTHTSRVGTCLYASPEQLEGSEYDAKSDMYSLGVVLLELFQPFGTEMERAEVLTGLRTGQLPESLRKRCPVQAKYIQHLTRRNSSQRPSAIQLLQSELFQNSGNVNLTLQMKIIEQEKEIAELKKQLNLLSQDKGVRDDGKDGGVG
Sequence of UniProt Q6P3W2 (Q6P3W2 whole entry, looked up): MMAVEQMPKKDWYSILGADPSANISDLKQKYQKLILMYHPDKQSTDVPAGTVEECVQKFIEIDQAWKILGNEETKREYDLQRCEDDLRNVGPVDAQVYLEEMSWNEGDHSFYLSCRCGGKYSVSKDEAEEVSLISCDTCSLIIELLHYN

Target	log2 fold change (IRAK-1-4 Inhibitor I)	log2 fold change (ibrutinib)	log2 fold change [1]	log2 fold change [2]	log2 fold change [3]	log2 fold change (pinometostat)	log2 fold change [4]	log2 fold change [5]	log2 fold change (ralimetinib)	log2 fold change [6]
DPYSL2 (UniProt Q16555)	-0.003	0.092	0.024	0.092	0.066	0.009	-0.007	0.01	–	–
DHCR24 (UniProt Q15392)	-0.036	0.02	0.157	0.041	1.14 (active)	0.05	-0.104	0.212	0.04	0.022
DBT (UniProt P11182)	-0.004	0.019	0.021	0.006	0.027	0.002	0.015	0.352 (active)	0.109	0.023
EIF2AK1 (UniProt Q9BQI3)	-0.016	0.018	0.035	0.056	0.023	0.031	–	-0.114	-0.011	0.279 (active)
FAM193B (UniProt Q96PV7)	-0.049	-0.266	-0.03	-0.05	–	0.112	–	-0.181	–	–
DYNC1I2 isoform 5 (UniProt Q13409)	0.022	0.016	0.022	-0.003	0.041	-0.019	-0.015	-0.032	0.013	0.062
DNAL1 (UniProt Q4LDG9)	0.012	-0.082	0.042	0.183	–	0.093	–	–	0.042	0.007
EZH2 isoform 2 (UniProt Q15910)	-0.247	-0.114	0.115	-0.041	-0.239	0.068	–	-0.11	–	–
DNAJC24 (UniProt Q6P3W2)	-0.035	0.011	–	0.026	-0.037	-0.019	0.062	-0.023	0.058	0.058
EDRF1 (UniProt Q3B7T1)	–	0.068	–	0.048	0.004	–	–	–	0.04	0.066
ENTR1 (UniProt Q96C92)	–	–	–	–	-0.156	–	–	–	–	–
ELF1 (UniProt P32519)	-0.12	–	0.143	-0.567 (active)	-0.072	0.053	-0.22	-0.473	0.186	-0.076
DHRS13 (UniProt Q6UX07)	-0.275	–	-0.051	–	-0.007	0.224	-0.168	-0.085	0.035	0.144
EPHX2 (UniProt E5RI53)	–	0.085	–	0.071	–	–	–	–	–	–
DEGS1 (UniProt O15121)	–	0.049	0.066	0.013	0.074	–	-0.118	0.197	–	–
EHBP1 (UniProt Q8NDI1)	–	–	0.018	–	–	–	–	-0.003	–	–
F2RL3 (UniProt Q96RI0)	–	–	0.02	–	0.081	–	–	0.1	-0.084	0.021
CTSS (UniProt P25774)	-0.023	–	–	–	–	-0.001	–	0.316	-0.026	0.12
DDB1 isoform 2 (UniProt Q16531)	–	-0.034	–	0.078	–	–	–	–	–	–
EPHB4 (UniProt P54760)	–	–	–	–	–	–	–	–	0.131	0.241
CWF19L2 (UniProt Q2TBE0)	0.029	–	-0.075	–	0.184	0.098	–	0.106	0.014	0.02
ELOVL7 (UniProt A1L3X0)	–	–	0.059	-0.177	-0.617 (active)	–	–	0.062	–	–
DCAF4 (UniProt Q8WV16)	–	–	–	-0.019	–	–	0.043	–	-0.026	-0.042
ELOVL5 isoform 2 (UniProt Q9NYP7)	–	-0.075	-0.032	-0.272	-0.348	–	-0.027	0.002	-0.058	-0.05

Target	log2 fold change (IRAK-1-4 Inhibitor I)	log2 fold change (ibrutinib)	log2 fold change [1]	log2 fold change [2]	log2 fold change [3]	log2 fold change (pinometostat)	log2 fold change [4]	log2 fold change [5]	log2 fold change (ralimetinib)	log2 fold change [6]
DHPS (UniProt M0R1T2)	–	0.124	–	–	–	–	–	–	–	–
EGR1 (UniProt P18146)	–	0	-1.07 (active)	0.044	-0.452	–	0.188	-0.472	0.042	0.153
FADS1 (UniProt F5GYH4)	0.02	-0.093	–	–	–	0.075	–	-0.097	–	–
CTNNBL1 (UniProt Q8WYA6)	–	0.046	–	–	–	–	–	–	–	–
DLK1 (UniProt P80370)	0.023	–	–	-0.034	–	0.099	–	–	–	–
DOP1A (UniProt Q5JWR5)	–	-0.093	–	-0.054	0.092	–	–	–	–	–
DNAJB1 (UniProt M0R128)	–	-0.077	–	–	–	–	–	0.111	–	–
EEF2K (UniProt O00418)	–	–	–	-0.047	-0.245	–	–	–	0.126	0.169
DNAH10 (UniProt Q8IVF4)	0.004	0.018	–	-0.127	0.162	-0.106	-0.154	-0.022	–	–
DENND1A isoform 6 (UniProt Q8TEH3)	0.121	-0.003	–	–	–	-0.356	–	0.113	–	–
DDX46, A0A0C4DG89	–	–	–	-0.123	–	–	-0.005	–	–	–
EID1 (UniProt Q9Y6B2)	–	–	–	0.002	0.05	–	0.05	-0.281	–	–
DDX27 (UniProt Q96GQ7)	-0.037	–	0.115	0.106	-0.177	0.311	-0.344	-0.351	0.04	0.104
ENTPD7 (UniProt Q9NQZ7)	-0.146	-0.013	–	0.181	-0.043	-0.009	-0.022	-0.016	–	–
DCP2 (UniProt Q8IU60)	-0.372	–	-0.265	0.147	–	0.038	–	-0.111	0.105	0.185
DERPC (UniProt P0CG12)	-0.077	0.004	–	–	-0.003	0.161	0.066	–	0.017	-0.029
EIF4G1 (UniProt Q04637)	–	–	-0.334	–	–	–	–	0.067	–	–
ELAC1 (UniProt Q9H777)	0.028	–	0.027	0.027	0.116	-0.129	-0.01	–	–	–
EEF1D isoform 3 (UniProt P29692)	–	–	–	–	-0.27	–	–	0.605	–	–
FAM160A2 isoform 2 (UniProt Q8N612)	0.029	-0.003	–	-0.326	–	0.004	-0.146	0.102	-0.029	0.013
DENND10 (UniProt Q8TCE6)	–	0.037	0	-0.025	-0.119	–	0.059	-0.185	-0.003	0.016
FAM135A (UniProt Q9P2D6)	–	–	–	0.009	0.051	–	-0.002	–	–	–
ERF (UniProt P50548)	–	–	–	0.093	0.186	–	–	0.094	–	–
FAM117B (UniProt Q6P1L5)	0.238	–	-0.593	-0.255	0.144	-0.175	–	0.037	-0.177	0.016
